The whole screen tested about 310,000 compounds, of which about 14,000 (4.5%) showed an effect of 50% or more. Effects have a minus sign here. This excerpt belongs to a sample that is enriched for strong results.
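Also: peak tail current of the secondary pulse compared with the same well before compound.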

This experiment deals with human ether-à-go-go-related gene (hERG) potassium channel (human, UniProt Q12809). Briefly: primary screen, population patch clamp on CHO cells stably expressing hERG; higher = less effect of the substance.
human ether-à-go-go-related gene (hERG) potassium channel, sequence (Q12809 whole entry, looked up): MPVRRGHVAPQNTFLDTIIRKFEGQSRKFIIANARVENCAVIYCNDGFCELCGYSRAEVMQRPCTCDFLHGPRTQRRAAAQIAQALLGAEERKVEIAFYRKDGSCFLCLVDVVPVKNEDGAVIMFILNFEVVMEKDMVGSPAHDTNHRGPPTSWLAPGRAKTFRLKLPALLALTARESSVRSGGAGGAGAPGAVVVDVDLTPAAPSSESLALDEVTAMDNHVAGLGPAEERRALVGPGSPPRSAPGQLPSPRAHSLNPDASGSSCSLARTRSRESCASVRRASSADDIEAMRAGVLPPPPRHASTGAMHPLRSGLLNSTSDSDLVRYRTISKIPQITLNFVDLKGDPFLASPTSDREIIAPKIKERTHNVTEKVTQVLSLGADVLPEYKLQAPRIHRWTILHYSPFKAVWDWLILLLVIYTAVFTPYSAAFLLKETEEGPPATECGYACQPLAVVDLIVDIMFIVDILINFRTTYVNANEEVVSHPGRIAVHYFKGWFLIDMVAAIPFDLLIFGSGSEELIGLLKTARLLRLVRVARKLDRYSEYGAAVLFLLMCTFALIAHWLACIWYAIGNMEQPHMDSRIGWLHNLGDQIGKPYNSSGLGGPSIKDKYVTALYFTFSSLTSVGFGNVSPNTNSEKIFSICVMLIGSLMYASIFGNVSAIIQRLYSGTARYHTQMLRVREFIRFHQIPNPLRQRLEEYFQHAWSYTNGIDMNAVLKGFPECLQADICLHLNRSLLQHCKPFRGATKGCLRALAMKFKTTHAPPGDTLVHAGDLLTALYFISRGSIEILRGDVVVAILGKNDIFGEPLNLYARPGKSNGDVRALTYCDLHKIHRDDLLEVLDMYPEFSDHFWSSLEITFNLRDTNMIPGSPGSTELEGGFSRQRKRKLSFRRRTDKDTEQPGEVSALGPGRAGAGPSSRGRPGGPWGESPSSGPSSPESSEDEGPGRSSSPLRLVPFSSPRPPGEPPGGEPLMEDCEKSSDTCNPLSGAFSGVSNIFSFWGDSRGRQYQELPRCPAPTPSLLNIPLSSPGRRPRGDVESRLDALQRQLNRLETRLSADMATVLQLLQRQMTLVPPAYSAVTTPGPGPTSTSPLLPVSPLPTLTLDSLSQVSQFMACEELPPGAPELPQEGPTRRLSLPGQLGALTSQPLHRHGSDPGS
For the compound `CCOCCCn1c(SCC(=O)Nc2ccccc2)nc2ccccc2c1=O`, the “hERG current change (%, negative = inhibition) at 10uM” value is given as -29.4%.

Regarding `COc1cc(C)c(NC(=O)COc2cccc3c2OC(C)(C)C3)cc1OC`, the “hERG current change (%, negative = inhibition) at 10uM” value is on record as -7.8%.

Turning to `Cc1ccccc1C(=O)Nc1nnc(-c2cccnc2)o1`, the “hERG current change (%, negative = inhibition) at 10uM” value was found to be 18.4%.

Consider `ClCCCc1cn(C[C@H]2CC[C@@H]([C@@H]3CC[C@H](Cn4cc(CCCCl)nn4)O3)O2)nn1`, for which the “hERG current change (%, negative = inhibition) at 10uM” value is reported as -33.6%.

As for `CCOc1ccc(NC(=S)N2CCC(c3ccc(C)cc3)C2)cc1` (centres unmarked), the “hERG current change (%, negative = inhibition) at 10uM” value was -6.63%.

On to `O=C(CSc1ccc2nnc(-c3ccccn3)n2n1)Nc1cccc(F)c1`, for which the “hERG current change (%, negative = inhibition) at 10uM” value came out at -40.6%.

Take `CN(C)S(=O)(=O)c1ccc(N2CCCC2)c(C(=O)NCc2ccc(Cl)cc2)c1`: the “hERG current change (%, negative = inhibition) at 10uM” value was -68.5%.

For `COc1ccnc2c1c(=O)n(Cc1ccc(F)cc1)c(=O)n2C`, the “hERG current change (%, negative = inhibition) at 10uM” value was -6.22%.

As for `CCN1C(=O)c2ccc(C(=O)Nc3ncc(C)s3)cc2C1=O`, the “hERG current change (%, negative = inhibition) at 10uM” value was determined as 6.29%.

Turning to `CN(C)CCNc1nc(S(=O)(=O)c2ccccc2)c(Cl)s1`, the “hERG current change (%, negative = inhibition) at 10uM” value is -56.2%.

In the case of `COc1ccc(NS(=O)(=O)c2cc(NC(=O)C3CC3)ccc2N2CCCCC2)cc1`, the “hERG current change (%, negative = inhibition) at 10uM” value was 9.99%.

Consider `CCn1c(=O)c(C(=O)NNC(=O)c2cccc(Cl)c2)c(O)c2ccccc21`, for which the “hERG current change (%, negative = inhibition) at 10uM” value is given as 32.4%.

Consider `O=C(Cc1ccccc1)Nc1ccc2oc(-c3ccncc3)nc2c1`, for which the “hERG current change (%, negative = inhibition) at 10uM” value came out at 0.815%.

As for `c1ccc(CCc2cn(C[C@H]3CC[C@@H]([C@@H]4CC[C@H](Cn5cc(CCc6ccccc6)nn5)O4)O3)nn2)cc1`, the “hERG current change (%, negative = inhibition) at 10uM” value is recorded as -38.2%.

For the compound `c1coc(CNc2c3c(nc4ccccc24)CCC3)c1`, the “hERG current change (%, negative = inhibition) at 10uM” value is given as -78.7%.

With `CCc1cc(=O)oc2cc(OS(C)(=O)=O)ccc12`, the “hERG current change (%, negative = inhibition) at 10uM” value is recorded as -5.44%.

Consider `O=C(CNC(=S)N(CCCN1CCOCC1)Cc1cccs1)NCc1ccccc1Cl`, for which the “hERG current change (%, negative = inhibition) at 10uM” value is -54.2%.

Consider `CC(CC(=O)Nc1ccc(S(=O)(=O)Nc2ncccn2)cc1)c1ccccc1` (centres unmarked), for which the “hERG current change (%, negative = inhibition) at 10uM” value is 6.78%.

Turning to `Brc1c(CSc2nc3ccccc3s2)nc2ncccn12`, the “hERG current change (%, negative = inhibition) at 10uM” value was -69.7%.

On to `CCCCN(CCCC)C(=O)c1cc(Cl)ccc1[N+](=O)[O-]`, for which the “hERG current change (%, negative = inhibition) at 10uM” value came to -1.4%.

With `O=C1CCc2ccccc2N1`, the “hERG current change (%, negative = inhibition) at 10uM” value was 16.5%.

Consider `Cc1ccc(CNC(=O)Cn2cnc(S(=O)(=O)N3CCCCC3)c2)o1`, for which the “hERG current change (%, negative = inhibition) at 10uM” value was -2.35%.

On to `O=c1nc2ccccc2c2n1CC(CN1CCN(c3ccccc3F)CC1)N2` (centres unmarked), for which the “hERG current change (%, negative = inhibition) at 10uM” value is given as -50.3%.

These data come from paper PMC4336329 (PLoS ONE, 2015).
